IL1B secr inh = inflammasome signaling inhibition, IL-1 beta readout | THP-1 LPS/ATP IL-1B secretion, AlphaLISA, 16 h; active compounds read low | activity change, % at 57.5 µM | 4.7% of 360,000 active | AID 743279; in the data active means activity change below about -50%; inconclusive means mostly about -30% to -49%
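Secreted IL-1B measured by AlphaLISA bead assay after 16 h compound exposure of THP-1 cells; compounds (final up to 57.5 uM) added 1 h before LPS (250 ng/mL) and ATP (1.25 mM) stimulation; lower signal means less secretion.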
ELG1 repair inh = blocks ELG1-dependent DNA repair in HEK293T cells. HEK293T ELG1-luciferase reporter, luminescence, 16 h; DNA damage induced by 5-fluorouridine. Potency, µM (doses to about 46.1 µM), for inactives: at the highest dose activity change, negative = inhibition, actives largely listed as inhibitors. 2.3% of 330,000 active; further: potency means the concentration at half of the fitted maximal effect; nearly all actives have a fitted effect of over 55% in size
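Cells (2,000 per well) received 5-fluorouridine plus test compound or DMSO and were incubated 16 hr at 37 °C, 5% CO2. Luciferase activity was read by luminescence 30 min after ONE-Glo addition; signal suppression marked inhibition of damage-induced ELG1 function.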
DT40 TDP1 CPT = growth inhibition of DT40 Tdp1-/-;hTDP1 cells with camptothecin (screen for TDP1 inhibitors). chicken DT40 Tdp1-/-;hTDP1 cells + 20 nM CPT, ATP luminescence, 48 h. Potency, µM (doses to about 46.2 µM), inactives show at the highest dose activity change, negative = growth inhibition, usual class: inhibitors. 12% of 420,000 active; further: potency means the concentration at half of the fitted maximal effect; nearly all actives have a fitted effect of over 55% in size
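Chicken DT40 Tdp1-/- cells stably complemented with human TDP1 were seeded at 400 cells/well in medium containing 20 nM camptothecin, exposed to pin-transferred compounds, and grown at 37 °C for at least 48 hr. Viability was read as ATP luminescence.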
HT1080 IDH1KD tx = kills HT-1080 cells with IDH1 knockdown. 2% of 360,000 active. HT-1080 IDH1 knockdown viability, ATP luminescence, 48 h. AID 686971. Potency, µM (titrated, usually from 46.1 µM), for the others: top-dose activity, negative = toxicity, actives largely listed as cytotoxic;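 further: potency means the concentration at half of the fitted maximal effect; 0% = DMSO wells and -100% = cell-free medium wells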
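Using the IDH1-knockdown HT-1080 line run in the same batch and compound series as the NT line, viability after 48 h at 37 °C was determined by CellTiter-Glo luminescence and expressed as % activity.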
TDP1 cell noCPT = qHTS for Inhibitors of human tyrosyl-DNA phosphodiesterase 1 (TDP1): qHTS in cells in absence of CPT. DT40 Tdp1-/- hTDP1 cells, no CPT, ATP luminescence, 48 h. Potency, µM (series often up to 46.2 µM), without a hit: at the highest dose activity change, negative = growth inhibition, actives largely listed as inhibitors. 15% of 420,000 active; further: potency means the concentration at half of the fitted maximal effect; nearly all actives have a fitted effect of over 55% in size
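No-CPT arm: Tdp1-/-;hTDP1 DT40 cells (400/well) plus compounds, incubated ≥48 hr at 37 °C. Readout CellTiter-Glo luminescence.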
HT1080NT lethal = kills 2HG-producing HT-1080-NT fibrosarcoma cells; HT-1080-NT fibrosarcoma viability, CellTiter-Glo ATP luminescence, 48 h; Potency, µM (titrated, usually from 46.1 µM), for inactives: at the top dose activity, negative = less viability, actives largely listed as cytotoxic; 1.6% of 360,000 active;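 further: NT is the 2HG producing partner of a matched IDH1 knockdown line; potency means the concentration at half of the fitted maximal effect; 0% = DMSO-treated cells and -100% = media-only wells without cells; nearly all actives have a fitted effect of over 55% in size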
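Viability of the 2HG-overproducing fibrosarcoma line after 48 hours of compound exposure at 37 degrees C was determined by luminescence with CellTiter-Glo, and concentration-effect curves were then fitted and categorized.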
Numbers without * were called inactive; i = inactive; ? = inconclusive; · = not tested or not shown; [ ] = remark or other dose. Compounds with a hit are over-represented: about 19% of the library has one in this group of screens. Unless noted, the call rests on the fitted dose curve; in most records, active means well fitted curve in the direction sought with a large enough effect; inconclusive means small, poorly fitted or top-dose-only effect, or another doubt; inactive means no such curve, though single readings can be large; an effect the other way counts as inactive or inconclusive. Unless noted, on the % scale 0 is the no-effect control and ±100 the full control effect.

SMILES	IL1B secr inh	ELG1 repair inh	DT40 TDP1 CPT	HT1080 IDH1KD tx	TDP1 cell noCPT	HT1080NT lethal
Cc1c(Cl)cccc1N=C(N)N=C(N)N	-5.1	-5.6%	?	12.5%	23.1µM*	3.1%
COc1ccccc1N1CCN(S(=O)(=O)c2c(C)nc3sc(C)c(C)n3c2=O)CC1	·	·	20.6µM*	·	20.6µM*	·
COc1ccc(NC(=S)Nc2ccccn2)cc1	-13.2	?	?	15.0%	?	-14.8%
COc1ccc(CCNC(=O)CCc2ccc(S(=O)(=O)NCC(C)C)cc2)cc1OC	15.6	-27.2%	-9.2%	-3.9%	-3.9%	-1.5%
O=C(Nc1cc2ccc(O)cc2oc1=O)c1ccccc1	·	·	-0.8%	·	-17.5%	·
CC(C)(C)N(Cc1ccccc1)C(=O)COC(=O)/C=C/c1ccc2c(c1)OCO2	-9.3	-17.2%	-20.7%	6.3%	-12.5%	2.4%
CCC(Oc1ccc(Br)cc1)C(=O)N1CCN(c2ncccn2)CC1 (centres undefined)	-14.7	-2.4%	-22.0%	0.8%	-24.4%	-4.4%
Cc1ccccc1Nc1cc(C)c2c(O)cccc2n1	-86.8*	23.3%	?	-6.4%	?	-18.2%
CN(C)C(CNC(=O)c1cc(S(=O)(=O)N2CCOCC2)ccc1Cl)c1cccs1 (centres undefined)	29.4	·	?	2.0%	20.6µM*	5.0%
O=C(NCc1ccccc1)c1cc(C2CCCCN2C(=O)CCc2ccccc2)on1 (centres undefined)	-11.2	·	?	1.2%	-19.3%	-1.5%
COc1ccc(NC(=O)CC2C(=O)N(c3ccc(C)cc3)C(=O)N2Cc2ccc(C)cc2)cc1 (centres undefined)	·	·	-9.8%	·	?	·
COc1ccc(-c2csc(C(C)(O)c3cccc(F)c3)n2)cc1OC (centres undefined)	-9.0	·	23.1µM*	-19.2%	14.6µM*	-6.7%
Cc1cccc(NS(=O)(=O)c2ccc(Cl)c(C(=O)Nc3ccccc3C)c2)c1	·	·	?	·	14.6µM*	·
C[C@@H]1CN([C@@H](C)CO)C(=O)c2cc(Br)cnc2O[C@@H]1CN(C)S(C)(=O)=O	-4.6	·	-8.8%	3.0%	-8.7%	3.6%
Cc1ccc2c(c1)C(O)(CC(=O)c1ccc3c(c1)OCO3)C(=O)N2 (centres undefined)	13.5	?	-7.8%	-0.3%	-18.6%	-1.5%
Cc1cccc(/C=C/C(=O)c2ccc([N+](=O)[O-])o2)c1	-100.4*	?	0.581µM*	?	0.651µM*	-19.8%
O=c1[nH]c(CN2CCN(Cc3ccc4c(c3)OCO4)CC2)nc2sc3c(c12)CCC3	·	-0.2%	·	·	·	·
CN(CC1CCCO1)S(=O)(=O)c1ccc(C(=O)Nc2nc(-c3ccccn3)cs2)cc1 (centres undefined)	140.3	?	1.46µM*	?	1.84µM*	?
COc1ccc(NC(=O)c2cc(-c3ccc(F)cc3OC(C)C)n[nH]2)c(OC)c1	-27.2	·	?	11.9%	?	15.4%
CCN(C(=O)CSc1nnc(C(C)N(C)C)n1-c1ccc(F)cc1)C1CCS(=O)(=O)C1 (centres undefined)	10.6	0.6%	-7.6%	3.7%	9.1%	20.0%
Cc1ccc(NC(=O)CNc2cc(S(=O)(=O)N3CCOCC3)ccc2NCC2CCCO2)cc1F (centres undefined)	i	?	?	2.3%	?	-4.3%
Cc1cc(C)c2c(n1)sc1c(=O)n(CC(=O)c3ccccc3)cnc12	-24.6	12.5%	?	-10.6%	-23.8%	-18.6%
CN(CCc1ccccc1)C(c1cc2ccccc2o1)c1nnnn1C(C)(C)C (centres undefined)	1.5	·	?	?	?	-24.7%
COc1ccc(CN(C)C[C@@H]2OCCCC[C@H](C)Oc3ccc(NC(=O)Cc4ccccc4)cc3C(=O)N([C@@H](C)CO)C[C@@H]2C)cc1	-7.3	·	8.2%	-24.7%	23.1µM*	-22.8%
COC(=O)C1=C(C)NC(=O)/C1=C\c1cc(C)n(-c2cc(C)cc(C)c2)c1C	-59.6*	?	?	?	?	-9.8%
SMILES	IL1B secr inh	ELG1 repair inh	DT40 TDP1 CPT	HT1080 IDH1KD tx	TDP1 cell noCPT	HT1080NT lethal
CCCCCCOc1ccc(/C(C)=N/NC2=NCCN2)cc1[N+](=O)[O-]	-91.7*	-2.3%	?	-11.2%	10.3µM*	-23.5%
COc1ccc(-c2ccc3c(N)c(C(=O)NCc4ccc(Cl)cc4)sc3n2)cc1	·	·	?	·	14.6µM*	·
Cc1cccc(-c2nn(-c3ccccc3)cc2CNCCO)c1	·	·	?	·	12.6µM*	·
COc1ccc(NC(=O)c2cc(-c3cc(F)ccc3OC(C)C)n[nH]2)cc1OC	-18.3	·	?	?	?	-24.6%
O=C(NCc1cccc(Br)c1)c1cccn1-c1nnc(N2CCCCC2)s1	·	·	?	·	14.6µM*	·
Cc1cn2c(=O)c(S(=O)(=O)NCc3ccc(F)cc3)c(C)nc2s1	·	·	?	·	-14.4%	·
CCN(C(=O)COC(=O)C1=COCCO1)c1ccccc1	-21.1	12.9%	5.5%	-1.1%	6.51µM*	2.8%
CC1(C)Cc2c(c(N3CCOCC3)nc3sc4c(NCCN5CCOCC5)nnnc4c23)CS1	-17.4	?	?	4.7%	11.6µM*	3.7%
CCc1ccc2oc(-c3ccc(OC)cc3)cc(=Nc3cccc(C(=O)O)c3)c2c1	-66.2*	?	?	-19.6%	?	-3.8%
CC(=O)Nc1cc(-c2cccc(C(=O)NCCO)c2)cn2c(-c3ccc(F)cc3)cnc12	-21.1	·	14.6µM*	-25.6%	20.6µM*	?
CCN(CC)C(=O)CSc1nnc(COc2ccccc2)n1N	-3.4	-13.3%	-11.9%	-4.3%	-14.4%	-1.8%
O=C1NC[C@@H](CCCCN2C[C@H](Cc3ccccc3)N(CCC3CCCCC3)C(=O)C2=O)N(CCc2ccccc2)C1=O	-50.9*	·	?	?	?	?
Nc1c(Cl)cnn(-c2ccccc2)c1=O	51.2	·	7.0%	1.1%	-1.6%	0.0%
CCCCNS(=O)(=O)c1ccc2nc(SCC(=O)c3ccc(C#N)cc3)[nH]c2c1	6.2	-1.5%	-22.3%	-5.9%	-27.4%	-8.5%
CCOC(=O)c1c(C)[nH]c2ccc3c(c12)CN1CCc2cc(OC)ccc2[C@@H]1O3	·	·	8.41µM*	·	7.5µM*	·
Cc1cc(NC(=O)c2cc(-c3ccc(Cl)cc3)on2)n(-c2ccccc2)n1	·	·	-18.8%	·	-18.8%	·
COc1ccc(-c2ccc3c(N)c(C(=O)Nc4ccc(C)cc4C)sc3n2)cc1OC	·	·	4.11µM*	·	?	·
Cc1nnc2n(c1=O)C(CS(=O)(=O)c1ccccc1)CS2 (centres undefined)	10.4	0.5%	2.1%	-3.2%	-12.2%	-8.2%

Source: PubChem (National Center for Advancing Translational Sciences (NCATS))
